This is part of a sample that, as a whole, favours compounds with a hit. Of some 79,000 tested, about 15% had one in any assay. Activity calls are given as the source filed them. No stated cut-off is given here; in the data, active means growth inhibition above about 70%; inactive means the rest.
Assays:
[1] = NCI Yeast Anticancer Drug Screen. Data for the mec2-1 strain (AID 157); conditions: S. cerevisiae mec2-1 strain, active compounds read high
Procedure, shortened: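 Strain: mec2-1 (DNA repair/cell cycle alteration). Compound exposure, then growth measured; inhibition expressed relative to vehicle.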

[2] = NCI Yeast Anticancer Drug Screen. Data for the rad14 strain (AID 159);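 further: 0% = growth of vehicle-treated control cultures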; conditions: S. cerevisiae rad14 strain growth inhibition, active compounds read high
Procedure, shortened: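 Screen for anticancer potential: a yeast strain altered in DNA damage repair is grown with compound, and reduced growth is quantified against vehicle controls.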

[3] = NCI Yeast Anticancer Drug Screen. Data for the sgs1 mgt1 strain (AID 161);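 further: 0% = growth of cultures given vehicle only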; conditions: S. cerevisiae sgs1 mgt1 strain, active compounds read high
Procedure, shortened: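 Mutant yeast exposed to compound; growth scored against vehicle-only wells.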

[4] = NCI Yeast Anticancer Drug Screen. Data for the cln2 rad14 strain (AID 165);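 further: 0% = growth equal to vehicle treated cultures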; conditions: S. cerevisiae cln2 rad14 strain, active compounds read high
Procedure, shortened: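 Compounds are applied to the cln2 rad14 yeast strain, and growth is then compared with that of vehicle-treated cultures to give inhibition.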

[5] = NCI Yeast Anticancer Drug Screen. Data for the bub3 strain (AID 167); conditions: S. cerevisiae bub3 mutant strain, active compounds read high
Procedure, shortened: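 Screening used yeast with an engineered genetic alteration affecting cell cycle control. Compound-exposed cultures were compared with vehicle cultures, and reduced growth was taken as inhibition.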

[6] = NCI Yeast Anticancer Drug Screen. Data for the wt2 strain (AID 169);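 further: 0% = growth of vehicle-treated yeast cultures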; conditions: S. cerevisiae wt2 strain growth inhibition, active compounds read high
Procedure, shortened: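 This strain belongs to a panel of yeast strains with defined genetic alterations in DNA damage repair or cell cycle control. Compounds are applied, and growth inhibition is measured against vehicle-treated cultures.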

[7] = NCI Yeast Anticancer Drug Screen. Data for the mlh1 strain (AID 171);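 further: 0% = growth of vehicle-treated control cultures of the same strain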; conditions: S. cerevisiae mlh1 strain growth inhibition, active compounds read high
Procedure, shortened: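 Growth of the mutant yeast strain after compound exposure, expressed as inhibition relative to vehicle-only controls.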

[8] = NCI Yeast Anticancer Drug Screen. Data for the sgs1 strain (AID 173);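 further: 0% = growth of vehicle-only control cultures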; conditions: S. cerevisiae sgs1 mutant, active compounds read high
Procedure, shortened: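 Growth of a yeast strain bearing a defined genetic alteration is measured after compound treatment. Inhibition is expressed relative to vehicle-only controls.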

[9] = NCI Yeast Anticancer Drug Screen. Data for the mlh1 rad18 strain (AID 175); conditions: S. cerevisiae mlh1 rad18 strain growth inhibition, active compounds read high
Procedure, shortened: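 Read-out is yeast growth inhibition, calculated against vehicle-only controls. The compound was applied to a strain engineered with DNA damage repair alterations.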

[10] = NCI Yeast Anticancer Drug Screen. Data for the rad18 strain (AID 177); conditions: S. cerevisiae rad18 mutant growth inhibition, active compounds read high
Procedure, shortened: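 Growth of the mutant yeast strain after compound exposure, normalised to vehicle-only cultures.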

[11] = NCI Yeast Anticancer Drug Screen. Data for the rad52 strain (AID 147);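 further: 0% = growth of vehicle-treated control cultures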; conditions: S. cerevisiae rad52 mutant growth inhibition, active compounds read high
Procedure, shortened: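 Compounds are applied to a genetically defined yeast strain lacking normal DNA damage repair, and inhibition of growth is expressed relative to cultures given vehicle only.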

[12] = NCI Yeast Anticancer Drug Screen. Data for the wt1 strain (AID 149);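 further: 0% = growth of vehicle-treated wt1 cultures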; conditions: S. cerevisiae wt1 strain (SPY 50644) growth inhibition, active compounds read high
Procedure, shortened: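 Using yeast strain wt1, compound-induced growth inhibition was determined against vehicle-treated cultures.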

[13] = NCI Yeast Anticancer Drug Screen. Data for the rad50EPP+ strain (AID 151);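 further: 0% = growth of vehicle-treated control cultures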; conditions: S. cerevisiae rad50 mutant strain, active compounds read high
Procedure, shortened: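 Compounds were applied to the rad50EPP+ yeast strain, which bears a defined DNA repair alteration, and growth inhibition was determined relative to vehicle-treated cultures.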

[14] = NCI Yeast Anticancer Drug Screen. Data for the mgt1 strain (AID 153); conditions: S. cerevisiae mgt1 mutant growth inhibition, active compounds read high
Procedure, shortened: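 Strain: mgt1 yeast, one of a set carrying defined DNA damage repair or cell cycle control alterations. Compound-treated growth compared with vehicle.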

[15] = NCI Yeast Anticancer Drug Screen. Data for the rad50 strain (AID 155);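 further: 0% = growth of vehicle-only cultures of the same strain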; conditions: S. cerevisiae rad50 strain growth inhibition, active compounds read high
Procedure, shortened: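 Relative growth inhibition (compound vs vehicle) was measured in yeast with a defined repair-gene alteration.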

[16] = NCI Yeast Anticancer Drug Screen. Data for the CLN2oe strain (AID 163);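 further: 0% = growth of vehicle-only control cultures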; conditions: S. cerevisiae CLN2oe strain, active compounds read high
Procedure, shortened: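 Growth of a genetically modified yeast strain is measured after compound exposure and compared with cultures given vehicle alone.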

[17] = at 5.0 µM (retest, dose inferred, filed as 0.5)
[18] = at 50.0 µM (retest, dose inferred, filed as 5.0)

Measured: growth inhibition

CC(O)=NC(Cc1ccc2ccccc2c1)C(O)=NC(Cc1ccc(Cl)cc1)C(O)=NC(Cc1c[nH]c2ccccc12)C(O)=NC(CO)C(O)=NC(Cc1ccc(O)cc1)C(O)=NC(CCCN=C(N)N)C(O)=NC(CC(C)C)C(O)=NC(CCCN=C(N)N)C(=O)N1CCCC1C(O)=NC(C)C(=N)O (stereo unspecified)
active: [9]; [18] 70%
inactive: [1]; [17] -14% | [1]; at 11.0 µM -4% | [1]; at 33.0 µM -2% | [1]; [18] -6% | [1]; at 50.0 µM 1.1% | [1]; at 100.0 µM 3% | [2]; at 1.2 µM -5% | [2]; at 3.7 µM 1% | [2]; at 11.0 µM 4% | [2]; at 33.0 µM 7% | [2]; at 100.0 µM 24% | [3]; [17] 2% | [3]; [18] 20% | [3]; at 50.0 µM 3% | [4]; [17] -5% | [4]; [18] 18% | [4]; at 50.0 µM 12.2% | [5]; at 1.2 µM -2% | [5]; at 3.7 µM -1% | [5]; [17] 39% | [5]; at 11.0 µM -4% | [5]; at 33.0 µM -1% | [5]; [18] 32% | [5]; at 50.0 µM 19.9% | [5]; at 100.0 µM 1% | [6]; at 1.2 µM -9% | [6]; at 3.7 µM -10% | [6]; at 11.0 µM -2% | [6]; at 33.0 µM 11% | [6]; at 100.0 µM 2% | [7]; at 1.2 µM -7% | [7]; at 3.7 µM -4% | [7]; at 11.0 µM -3% | [7]; at 33.0 µM 3% | [7]; at 100.0 µM 17% | [8]; at 1.2 µM -21% | [8]; at 3.7 µM -18% | [8]; at 11.0 µM -17% | [8]; at 33.0 µM 3% | [8]; at 100.0 µM 44% | [9]; [17] 52% | [9]; at 50.0 µM 58.4% | [10]; at 1.2 µM -6% | [10]; at 3.7 µM -6% | [10]; at 11.0 µM -3% | [10]; at 33.0 µM 1% | [10]; at 100.0 µM 35%

OCC(CO)C(c1cccc2ccccc12)c1cccc2ccccc12
inactive: [11]; at 1.2 µM 3% | [11]; at 3.7 µM 42% | [12]; at 1.2 µM -5% | [12]; at 3.7 µM 1% | [13]; at 1.2 µM 0% | [13]; at 3.7 µM 3% | [13]; at 11.0 µM 10% | [13]; at 33.0 µM 13% | [13]; at 100.0 µM -2% | [14]; at 1.2 µM -1% | [14]; at 3.7 µM 9% | [15]; at 1.2 µM 4% | [15]; at 3.7 µM 40% | [15]; [17] 19% | [1]; at 1.2 µM -1% | [1]; at 3.7 µM 21% | [1]; [17] 4% | [3]; [17] 6% | [16]; at 1.2 µM -2% | [16]; at 3.7 µM 28% | [4]; [17] 2% | [5]; at 1.2 µM -1% | [5]; at 3.7 µM 9% | [5]; [17] -1% | [6]; at 1.2 µM -4% | [6]; at 3.7 µM 3% | [7]; at 1.2 µM 0% | [7]; at 3.7 µM 11% | [8]; at 1.2 µM 1% | [8]; at 3.7 µM 15% | [9]; [17] 7% | [10]; at 1.2 µM 7% | [10]; at 3.7 µM 53%
active: [11]; at 11.0 µM 98% | [11]; at 33.0 µM 98% | [11]; at 100.0 µM 88% | [12]; at 11.0 µM 98% | [12]; at 33.0 µM 99% | [12]; at 100.0 µM 94% | [14]; at 11.0 µM 98% | [14]; at 33.0 µM 99% | [14]; at 100.0 µM 93% | [15]; at 11.0 µM 98% | [15]; at 33.0 µM 98% | [15]; [18] 99% | [15]; at 50.0 µM 99.3% | [15]; at 100.0 µM 88% | [1]; at 11.0 µM 98% | [1]; at 33.0 µM 99% | [1]; [18] 99% | [1]; at 50.0 µM 99.2% | [1]; at 100.0 µM 92% | [3]; [18] 100% | [3]; at 50.0 µM 99.2% | [16]; at 11.0 µM 99% | [16]; at 33.0 µM 99% | [16]; at 100.0 µM 88% | [4]; [18] 97% | [4]; at 50.0 µM 99.2% | [5]; at 11.0 µM 98% | [5]; at 33.0 µM 99% | [5]; [18] 99% | [5]; at 50.0 µM 99.3% | [5]; at 100.0 µM 89% | [6]; at 11.0 µM 98% | [6]; at 33.0 µM 99% | [6]; at 100.0 µM 90% | [7]; at 11.0 µM 99% | [7]; at 33.0 µM 99% | [7]; at 100.0 µM 92% | [8]; at 11.0 µM 98% | [8]; at 33.0 µM 99% | [8]; at 100.0 µM 93% | [9]; [18] 99% | [9]; at 50.0 µM 98.7% | [10]; at 11.0 µM 98% | [10]; at 33.0 µM 99% | [10]; at 100.0 µM 88%
